High-throughput results as filed in PubChem BioAssay.
Most compounds without a hit are left out; they make up all but 6.9% or so of the library.
HP1b chromo inh: HTS for Inhibitors of HP1-beta Chromodomain Interactions with Methylated Histone Tails. Chromobox protein homolog 1 (Homo sapiens), P83916. AlphaScreen HP1-beta / biotin-H3K9me3 peptide binding. Potency, µM (highest dose often 114 µM), for inactives: top-dose activity change, negative = inhibition, actives largely listed as inhibitors. 390,000 compounds, 0.56% hits. AID 540317, 2011; further: nearly all actives have a fitted effect of over 70% in size
Target sequence (P83916 whole entry, looked up): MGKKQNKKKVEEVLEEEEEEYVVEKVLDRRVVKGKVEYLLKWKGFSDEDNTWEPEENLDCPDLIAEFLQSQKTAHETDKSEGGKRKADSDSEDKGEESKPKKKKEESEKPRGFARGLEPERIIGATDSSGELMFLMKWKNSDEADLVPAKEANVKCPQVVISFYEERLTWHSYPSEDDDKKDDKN
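HP1-beta protein (50 nM final) preincubated 30 min at room temperature with biotinylated H3(1-18)K9me3 peptide (50 nM) in PBS pH 7.4, 0.01% Tween-20, then compound added for 30 min. AlphaScreen streptavidin donor/nickel chelate acceptor beads (10 ug/mL final), 30 min dark, luminescence read.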
BAZ2B block: qHTS Assay for Inhibitors of BAZ2B; Bromodomain adjacent to zinc finger domain protein 2B (Homo sapiens), Q9UIF8; AlphaScreen BAZ2B-H3K14Ac peptide displacement; Potency, µM (doses to about 114 µM), for the others: at the top dose activity change, negative = inhibition, hits mostly inhibitors; 360,000 compounds, 4.4% hits; AID 504333, 2011; further: on the % scale 0 is the no-effect control and ±100 the full control effect; nearly all actives have a fitted effect of over 60% in size
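Compounds, titrated to a top concentration of 110 uM, were incubated 30 min at room temperature with preformed BAZ2B/acetyl-K14 H3 peptide complex (50 nM each). Proximity signal was measured by AlphaScreen after 20 min with beads.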
PLK1 PBD block: qHTS for Inhibitors of PLK1-PDB (polo-like kinase 1 - polo-box domain): Primary Screen. AID 720504, 2013. Potency, µM, inactives show max response, negative = inhibition, actives largely listed as inhibitors. Plk1 PBD binding of FITC phosphopeptide, fluorescence polarization. 360,000 compounds, 2.8% hits; further: series mostly up to about 57 µM; on the % scale 0 is the no-effect control and ±100 the full control effect; nearly all actives have a fitted effect of over 65% in size
Target sequence (P53350 whole entry, looked up, the tested form may be a part): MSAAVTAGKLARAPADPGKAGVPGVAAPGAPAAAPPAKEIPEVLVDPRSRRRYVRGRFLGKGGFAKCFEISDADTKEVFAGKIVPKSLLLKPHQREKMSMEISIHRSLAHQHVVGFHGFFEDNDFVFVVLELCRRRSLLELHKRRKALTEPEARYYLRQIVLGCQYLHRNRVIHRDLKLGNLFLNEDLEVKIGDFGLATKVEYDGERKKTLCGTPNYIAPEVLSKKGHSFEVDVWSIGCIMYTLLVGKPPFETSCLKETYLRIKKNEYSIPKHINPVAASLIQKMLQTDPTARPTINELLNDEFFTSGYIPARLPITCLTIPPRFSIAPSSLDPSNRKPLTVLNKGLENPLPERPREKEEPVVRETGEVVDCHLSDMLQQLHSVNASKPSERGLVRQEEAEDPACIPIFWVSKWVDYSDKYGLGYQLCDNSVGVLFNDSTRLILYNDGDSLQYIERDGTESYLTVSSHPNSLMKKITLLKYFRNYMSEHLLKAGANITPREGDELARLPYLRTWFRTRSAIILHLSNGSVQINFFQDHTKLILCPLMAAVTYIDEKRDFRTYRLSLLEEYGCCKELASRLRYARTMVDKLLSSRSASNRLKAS
JMJD2A Tudor inh: qHTS Assay for Inhibitors of JMJD2A-Tudor Domain | AlphaScreen JMJD2A-Tudor / H3K4me3 peptide binding | AID 504339, 2011 | 390,000 compounds, 4.4% hits | Potency, µM (top dose mostly 114 µM), for inactives: at the highest dose activity change, negative = inhibition, actives largely listed as inhibitors; further: on the % scale 0 is the no-effect control and ±100 the full control effect; nearly all actives have a fitted effect of over 50% in size
L3MBTL1 block: qHTS Assay for the Inhibitors of L3MBTL1; Lethal(3)malignant brain tumor-like protein 1 (Homo sapiens), Q9Y468; AlphaScreen L3MBTL1–H3K9me1 peptide binding; Potency, µM (highest dose often 57.1 µM), for the others: at the top dose activity, negative = inhibition, most hits filed as inhibitors; 230,000 compounds, 0.66% hits; AID 485360, 2010; further: on the % scale 0 is the no-effect control and ±100 the full control effect; nearly all actives have a fitted effect of over 60% in size
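First, the protein-peptide complex forms for 30 min at room temperature (L3MBTL1 50 nM, biotinylated H3K9me1 peptide 75 nM). Next, compounds are pin-transferred and incubated 30 min. Finally, AlphaScreen beads are added and read after 30 min.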
VDR inh: Inhibitors of the vitamin D receptor (VDR): qHTS. Vitamin D3 receptor (Homo sapiens), P11473. VDR-SRC2-3 peptide fluorescence polarization, 2 h. Potency, µM, for the others: max response, negative = inhibition, most hits filed as inhibitors. 400,000 compounds, 0.93% hits; further: on the % scale 0 is the no-effect control and ±100 the full control effect
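The screen uses fluorescence polarization to detect compounds that interfere with recruitment of the SRC2-3 coactivator peptide to VDR; plates are read after 2 h at room temperature.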
The depositor's hits bear a star; [ ] = dose if it differs, or a comment. The call rests on the fitted dose curve; in most records, active means well fitted curve in the direction sought with a large enough effect; inconclusive means small, poorly fitted or top-dose-only effect, or another doubt; inactive means no such curve, though single readings can be large; an effect the other way counts as inactive or inconclusive. Potency means the concentration at half of the fitted maximal effect.

What do the screens show for `CN(C)C(=O)/N=N/C(=O)N(C)C`?
VDR inh: 6.31µM*

Results for Cc1nc(N2CCC(C)CC2)c2oc3ccccc3c2n1 ?
HP1b chromo inh: 48.3%; BAZ2B block: -4.9%; PLK1 PBD block: -3.4%; JMJD2A Tudor inh: 1.0%; L3MBTL1 block: 7.1%; VDR inh: -10.7%

How did CC(C)(C)c1cc(/C=N/NC(=O)Cc2nc3ccccc3[nH]2)cc(C(C)(C)C)c1O do in these assays?
HP1b chromo inh: 33.1%; BAZ2B block: 9.6%; PLK1 PBD block: -8.1%; JMJD2A Tudor inh: -23.2%; VDR inh: -10.3%

Results for CCOC(=O)COn1c(=O)c(-c2ccc(Cl)cc2)[n+]([O-])c2ccccc21 ?
HP1b chromo inh: 25.7%; BAZ2B block: 3.0%; PLK1 PBD block: -5.9%; JMJD2A Tudor inh: -8.9%; VDR inh: -7.5%

Results for CN(C)CCNC(=O)C(c1ccccc1)c1ccccc1 ?
HP1b chromo inh: 50.0%; BAZ2B block: -2.8%; PLK1 PBD block: 4.8%; JMJD2A Tudor inh: 5.6%; L3MBTL1 block: 4.9%; VDR inh: -18.7%

Results for COC(=O)/C=C/c1ccc2c(c1)OCO2 ?
HP1b chromo inh: 24.6%; BAZ2B block: 0.2%; PLK1 PBD block: -8.0%; JMJD2A Tudor inh: -7.8%; L3MBTL1 block: 27.8%; VDR inh: -11.5%

What do the screens show for `O=[N+]([O-])c1ccc(O)c(N=Cc2sc3ccccc3c2O)c1`?
HP1b chromo inh: -35.1%; BAZ2B block: 14.1µM*; PLK1 PBD block: 0.4%; JMJD2A Tudor inh: 44.7µM*; L3MBTL1 block: -17.0%; VDR inh: 2.6%

What do the screens show for `COc1cccc(C(=O)Oc2c(CN3CCOCC3)cc(Cl)c3cccnc23)c1`?
HP1b chromo inh: 32.9%; BAZ2B block: 44.7µM*; PLK1 PBD block: -0.2%; JMJD2A Tudor inh: 50.1µM*; VDR inh: 5.1%

How did Cc1cn(CC2COC(C)(C)O2)c(=O)[nH]c1=O (stereo not drawn) do in these assays?
HP1b chromo inh: -17.1%; BAZ2B block: 3.9%; PLK1 PBD block: 5.97µM*; JMJD2A Tudor inh: -16.8%[11.4 µM]; L3MBTL1 block: -1.7%; VDR inh: -23.6%

What do the screens show for `CSc1ccc2c(c1)N(CCC1CCCCN1C)c1ccccc1S2` (stereo not drawn)?
HP1b chromo inh: inconclusive; BAZ2B block: 31.6µM*; PLK1 PBD block: -6.7%; JMJD2A Tudor inh: 50.1µM*; L3MBTL1 block: -6.6%; VDR inh: -12.7%

Results for N#Cc1nc(-c2ccc(F)cc2)oc1N1CCCC1 ?
HP1b chromo inh: inconclusive; BAZ2B block: -32.3%; PLK1 PBD block: 15µM*; JMJD2A Tudor inh: -12.3%[11.4 µM]; L3MBTL1 block: -7.3%; VDR inh: -18.5%

Results for O=C1CCN(C(=O)c2cccs2)c2ccccc21 ?
HP1b chromo inh: 20.9%[57 µM]; BAZ2B block: 4.2%; PLK1 PBD block: -0.3%; JMJD2A Tudor inh: 0.7%; L3MBTL1 block: 3.7%; VDR inh: -12.0%

What do the screens show for `CN(O)/C=N/C(=S)Nc1ccc(Cl)cc1Cl`?
HP1b chromo inh: 9.1%; BAZ2B block: inconclusive; PLK1 PBD block: 29.9µM*; JMJD2A Tudor inh: -22.0%; L3MBTL1 block: 0.2%; VDR inh: inconclusive

How did OC(Cn1cnnc1)c1ccccc1 (stereo not drawn) do in these assays?
HP1b chromo inh: 22.4µM*; BAZ2B block: 25.1µM*; PLK1 PBD block: -9.0%; JMJD2A Tudor inh: 6.31µM*; VDR inh: 10.2%

Results for CCOc1ccc(C(=O)OC(C)CN2CCN(C)CC2)cc1 (stereo not drawn) ?
HP1b chromo inh: -9.8%; BAZ2B block: -17.9%; PLK1 PBD block: -4.3%; JMJD2A Tudor inh: 79.4µM*; VDR inh: -15.3%

What do the screens show for `C#CCOCCOCCOCCNc1nc(N2CCN(C(=O)[C@H](CCCN=C(N)N)n3cc(C(N)[C@@H](C)CC)nn3)CC2)nc(N2CCN(C(=O)[C@H](CC(N)=O)n3cc([C@@H](N)CC(N)=O)nn3)CC2)n1` (stereo partly drawn)?
HP1b chromo inh: 5.6%; PLK1 PBD block: -4.5%; JMJD2A Tudor inh: 22.4µM*; L3MBTL1 block: -1.8%; VDR inh: 0.9%

Results for CCOC(=O)N1CCN(Cc2c(O)ccc3ccccc23)CC1 ?
HP1b chromo inh: inconclusive; BAZ2B block: -0.1%; PLK1 PBD block: 10.6µM*; JMJD2A Tudor inh: inconclusive; L3MBTL1 block: -7.4%; VDR inh: inconclusive

What do the screens show for `O=C1c2cc(S(=O)(=O)N3CCOCC3)ccc2-c2ccc(S(=O)(=O)N3CCOCC3)cc21`?
HP1b chromo inh: 28.4%; JMJD2A Tudor inh: -26.2%; VDR inh: -1.4%

Results for Cc1ccc(S(=O)(=O)c2cn(Cc3ccccc3)c3cc(N4CCCC4)c(F)cc3c2=O)cc1 ?
HP1b chromo inh: 43.7%; BAZ2B block: 3.4%; JMJD2A Tudor inh: -28.7%; VDR inh: 0.4%

What do the screens show for `COc1ccc(C2Nc3ccccc3C(=O)N2Cc2cccnc2)cc1COc1ccc(NC(C)=O)cc1` (stereo not drawn)?
JMJD2A Tudor inh: 56.2µM*

Results for Cc1ccc([N+](=O)[O-])cc1S(=O)(=O)NCCc1c(C)[nH]c2c(C)cccc12 ?
HP1b chromo inh: inconclusive; BAZ2B block: -0.8%; PLK1 PBD block: -7.6%; JMJD2A Tudor inh: -9.6%; L3MBTL1 block: -2.0%; VDR inh: -7.6%

How did N#Cc1nc(-c2ccco2)oc1N1CCCC1 do in these assays?
HP1b chromo inh: 0.8%; BAZ2B block: 2.8%; PLK1 PBD block: -2.8%; JMJD2A Tudor inh: -19.2%; VDR inh: 10.7%

What do the screens show for `CC(C)c1ccc(O)c(N)c1`?
HP1b chromo inh: 24.6%; BAZ2B block: inconclusive; PLK1 PBD block: 1.1%; JMJD2A Tudor inh: -21.6%; L3MBTL1 block: 1.6%[11.4 µM]; VDR inh: -5.7%

Results for CC(C)OC(=O)c1c(NC(=O)c2cccc(C(F)(F)F)c2)sc2c1CCCC2 ?
HP1b chromo inh: 43.9%; BAZ2B block: 7.6%; JMJD2A Tudor inh: 9.5%; VDR inh: inconclusive

Results for COc1ccc(-c2nn[nH]n2)cc1OC ?
HP1b chromo inh: 30.8%; BAZ2B block: inconclusive; PLK1 PBD block: -14.4%; JMJD2A Tudor inh: -13.1%; VDR inh: -18.6%

Results for Cc1cc(C)c2[nH]c(=O)c(CN(Cc3ccco3)C(=O)c3cccs3)cc2c1 ?
BAZ2B block: 26.1%; L3MBTL1 block: 28.7%

How did c1ccc(NCc2nc3ccccc3n2CCOc2ccccc2)cc1 do in these assays?
HP1b chromo inh: -5.6%; BAZ2B block: inconclusive; PLK1 PBD block: -0.5%; JMJD2A Tudor inh: -32.4%; L3MBTL1 block: -14.3%; VDR inh: 5.3%
